Common to all, as to assay: NCI-60 one-dose screen, 48 h (100 = growth as untreated, 0 = no growth, -100 = all killed)
Conditions in all cases: 10 µM unless noted

Experiment [1] deals with DU-145 prostate.
Experiment [2] deals with K-562 leukemia.
Experiment [3] relates to MALME-3M melanoma.
Experiment [4] concerns MDA-MB-231 breast.
Experiment [5] relates to RXF 393 renal.
The test system of experiment [6] is SF-268 CNS.
Experiment [7] concerns SF-295 CNS.
For experiment [8], the system named is SF-539 CNS.
Experiment [9] has as its system UACC-257 melanoma.
The test system of experiment [10] is M14 melanoma.
For experiment [11], the system named is HCT-15 colon.
The subject of experiment [12] is HT29 colon.
The subject of experiment [13] is SNB-75 CNS.
The subject of experiment [14] is SNB-19 CNS.
In experiment [15] the test system is U251 CNS.
The test system of experiment [16] is PC-3 prostate.
For experiment [17], the system named is SK-MEL-5 melanoma.
The test system of experiment [18] is UACC-62 melanoma.
Experiment [19] concerns LOX IMVI melanoma.
The subject of experiment [20] is SK-MEL-28 melanoma.

This is part of a sample that, as a whole, favours compounds with a hit. Of some 83,000 tested, about 20% had one in any assay.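 How to read the values: 0–100, growth inhibition (40 = 60% inhibited); 0, no net growth; -100 to 0, cell death (-40 = 40% of starting cells died; -100 = all dead).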 A number with no mark means an inactive call. The source made the active and inactive calls. How the source made its calls: active means growth percent below 10; inactive means the rest.

For `Cc1c(-c2ccc(O)cc2)n(Cc2ccc(OCCN3CCCCCC3)cc2)c2ccc(O)cc12`, the growth in experiment [1] is 87%; in experiment [2] it was -6.6% (active); in experiment [3], 69.5%; in experiment [4], 82.3%; in [5], 49.9%; in [6] it was 74.2%. Besides, the growth was 99.1% in experiment [7]; 61.7% in [8]; 81.6% in experiment [9]; 63.5% in [10]; 20.5% in experiment [11]; 59.4% in experiment [12]. Further, the growth in experiment [13] was 43.4%; in experiment [14], 88.1%; in experiment [15] it was 56.4%; in [16], 76.8%; in [17], 57.2%; in experiment [18], 98.3%. Moreover, the figures for the growth in [19] and in [20] were 39.4% and 92.6%, respectively.
Consider `O=C(Nc1ccccc1)Nc1ncnc2c1ncn2-c1ccc(Cl)cc1`, for which the growth was 96.3% in [1]; 99.6% in [2]; 71.9% in experiment [3]; 80.8% in experiment [4]; 91.7% in experiment [5]; 97.1% in experiment [6]. In addition, the growth in experiment [7] was 76.4%; in [8], 107%; in [9] it was 109%; in experiment [10], 98.9%; in experiment [11], 79%; in experiment [12] it was 80.4%. Besides, the growth in experiment [13] is 44.3%; in experiment [14], 97.1%; in [15], 77.6%; in experiment [16], 104%; in experiment [17], 94.9%; in experiment [18], 89.3%. Further, the growth is 91.9% in [19] and 95.5% in experiment [20].
As for `COc1cc(OC)c(NC(=O)c2cc3ccccc3cc2O)cc1Cl`, the growth in [1] was 46.4%; in [2] it was 23.4%; in experiment [3] it was 19.5%; in experiment [4], 70.4%; in [5], 120%; in experiment [6] it was 51.2%. Besides, the growth in [7] is 53.3%; in experiment [8] it was 52.9%; in experiment [9] it was 59.8%; in [10] it was 42.1%; in experiment [11], 48.5%; in [12] it was 101%. For the same compound, the growth in experiment [13] is 86.9%; in [14] it was 51%; in experiment [15], 17.7%; in [16], -0.247% (active); in [17] it was 51.4%; in experiment [18], 3.04% (active). The values for the growth in experiment [19] and in experiment [20] were 24.2% and 53.6%, respectively.
In the case of `C#CCOc1ccc2ncnc(Nc3ccc(NC(=O)C=C)cc3)c2c1`, the growth in experiment [1] is -29.8% (active); in experiment [2], -35.7% (active); in [3] it was -74.4% (active); in experiment [4], -71.7% (active); in [5] it was -80.6% (active); in [6] it was 6.18% (active). Besides, the growth in experiment [7] is 83.2%; in experiment [8], -10.4% (active); in [9] it was -26.3% (active); in experiment [10] it was -52.4% (active); in experiment [11], -14.8% (active); in experiment [12], -34.9% (active). Also, the growth was 70% in [13]; 17.6% in experiment [14]; -22.9% (active) in [15]; 3.24% (active) in experiment [16]; 13.1% in experiment [17]; -68.7% (active) in experiment [18]. In addition, the growth in experiment [19] was -82.6% (active); in experiment [20], 2.36% (active).
Take `CCOC(=O)c1csc(NC(=O)COc2ccc(/C=C3\Oc4ccccc4C3=O)cc2)n1`: the growth is 114% in experiment [1]; 62.7% in experiment [2]; 109% in experiment [3]; 81.7% in [4]; 79.6% in experiment [5]; 88.3% in experiment [6]. In addition, the growth in experiment [7] was 102%; in experiment [8], 95.5%; in experiment [9], 87.9%; in experiment [10], 94.6%; in [11] it was 113%; in experiment [12], 106%. For the same compound, the growth in [13] is 81.3%; in [14], 87.9%; in experiment [15], 91.1%; in experiment [16], 96.2%; in experiment [17], 98.7%; in [18], 79.6%. The growth in experiment [19] is 78.3%; in [20] it was 112%.
Consider `CC(=O)Oc1ccc(C)cc1C`, for which the growth in [1] is 110%; in experiment [2] it was 101%; in experiment [3] it was 104%; in experiment [4], 104%; in [5], 114%; in [6], 104%. The growth in [7] is 106%; in [8] it was 99%; in [9], 106%; in experiment [10], 103%; in experiment [11] it was 100%; in [12], 105%. Moreover, the growth in experiment [13] is 70.3%; in experiment [14] it was 103%; in [15], 103%; in experiment [16] it was 97%; in experiment [17] it was 108%; in experiment [18] it was 105%. The growth in [19] was 97.1%; in experiment [20] it was 107%.
In the case of `CCSC(SCC)c1ccc(Cl)cc1`, the growth in experiment [1] is 107%; in [2] it was 118%; in experiment [3], 102%; in [4], 107%; in experiment [5], 114%; in experiment [6], 100%. Also, the growth in experiment [7] is 87.1%; in experiment [8], 107%; in experiment [9], 99.4%; in experiment [10], 110%; in experiment [11] it was 108%; in [12], 97.4%. Besides, the growth in [13] was 107%; in experiment [14], 110%; in experiment [15] it was 102%; in experiment [16], 101%; in experiment [17] it was 110%; in [18] it was 98.6%. Besides, the growth in experiment [19] was 95.9%; in experiment [20] it was 115%.
With `O=C1c2c(c3c4ccccc4[nH]c3c3ccc4ccccc4c23)C(=O)N1CCN1CCOCC1`, the growth was 39.7% in experiment [1]; 10.9% in [2]; 44.5% in experiment [3]; 69.5% in experiment [4]; 18% in experiment [5]; 56.8% in experiment [6]. In addition, the growth in experiment [7] was 29.1%; in experiment [8], 51.7%; in experiment [9], 79.7%; in [10] it was 36.8%; in experiment [11] it was 20.6%; in experiment [12], 35.6%. For the same compound, the growth was 63.7% in experiment [13]; 56% in [14]; 32.3% in experiment [15]; 35.1% in [16]; 37.4% in experiment [17]; 38.7% in experiment [18]. In addition, the growth was 27.2% in experiment [19] and 73.9% in experiment [20].

The record behind these values is PubChem BioAssay (NCI).
